The campaign covered roughly 65,000 compounds. About 2,100 (3.2%) showed an effect of 50% or more. The median lay at about -52%. The sample holds strong results, similar compounds and a random draw of the others, so the mix is not that of the screen.

This assay relates to Plasmodium falciparum. In words: Screen against P. falciparum Asexual Blood Stage (ABS), at 5uM. Format: functional, Dd2. To be noted: tested at 5 uM.
In the case of `Cc1ccc(CN(Cc2ccncc2)C2CCN(C)CC2)s1`, the INHIBITION was 34.9%.
Next, `CN(C)CC(=O)N1CCC2(CC1)CN(c1ncccn1)CCO2`: 5.56%; `COCCN1CC[C@@H](OC)[C@@H]1Cc1ccccc1`: 1.53%.
For `C[C@]1(O)CN(CCO)CC[C@@H]1Oc1cccc(F)c1` the value was 65.2%; for `CN1CCCN(c2nccc(-c3cc(C(=O)O)ccn3)n2)CC1`, -113%.
`CCCC1(CNCc2ncc[nH]2)CCC1`: the INHIBITION is on record as 26.4%.
For `CC1(C)CNC(=O)CN(C(=O)COc2ccccc2)C1` the value was -24.2%; for `CC(C)(C)OC(=O)N1CCCN(Cc2ccon2)c2ccccc21`, 84.5%; for `CN(Cc1ccco1)C(=O)C1CCCc2ccccc21` (stereo not drawn), -142%.
Turning to `Cc1cc(CN2CCC(CNS(=O)(=O)c3ccccc3Cl)CC2)c(C)o1`, the INHIBITION is reported as 53.6%.
Next, `CC(=O)c1cccc(OCCCC(=O)NCC2CCCN2C)c1` (stereo not drawn): 3.79%; `NCC1CN(c2nc(-c3cccnc3)nc3c2CCNCC3)CCO1` (stereo not drawn): -84.9%; `c1ccc(-c2nnc3n2CCN(Cc2ccc4c(c2)OCCO4)C3)cc1`: 58.5%.
With `Cc1nc(CN2CC[C@@H](OCC3CC3)[C@@H]2Cc2cccnc2)cs1`, the INHIBITION is on record as 6.96%.
In the case of `CS(=O)(=O)N1CC2(CCCN2Cc2ccc(Cl)cc2)Cc2ccccc21` (stereo not drawn), the INHIBITION is -33%.
For `Cc1ccccc1C1(CNCc2cnc(N3CCOCC3)nc2)CC1` the value was 50.8%; for `COc1ccc(-c2ccnc(N)c2)c(OC)c1`, -90.3%; for `C1CCC(NCCN2CCOCC2)C1`, -99.9%.
As for `CC(C)CCN1CCCC12Cc1ccccc1CNC2=O` (stereo not drawn), the INHIBITION worked out at 51.7%.
Next, `CCN(CC1CN(Cc2cccc(C#N)c2)CCO1)c1cccnn1` (stereo not drawn): -83.6%.
`Cn1cc(N2CC3(CCN(Cc4ccsc4)CC3)OCC2=O)cn1`: the INHIBITION is -22.1%.
For `O=C(CN1CCc2sccc2C1)Nc1ccnc2ccnn12` the value was -83.1%.
For `O=C(CCN1CCCC1C1CCCCC1)N1CCc2sccc2C1` (stereo not drawn), the INHIBITION is on record as 59.9%.
For `Cc1cccc(CN2CCCC3(CCN(C4CCSCC4)C3)C2=O)c1` (stereo not drawn) the value was 6.83%.
Next, `CCC[C@@H]1CN(C(=O)c2ccccc2-c2ccccc2)C[C@H]1N(C)C`: 22.2%; `O=C(Nc1nccs1)NC1CCN(Cc2ccccc2)C1` (stereo not drawn): -9.31%.
Next, `CC1=N[C@@]2(CC[C@@H]3CN(Cc4cccc(Cl)c4)C[C@@H]32)C(=O)N1CC1CC1`: 67.2%; `Cc1cc2c(=O)n3c(nc2s1)CCN(Cc1[nH]cnc1C)CC3`: -96.3%; `c1ccc(OCCNC2=NCCCN2)cc1`: 16.3%.
With `CCCc1cc(C(=O)NC(COC)c2ccnn2C)no1` (stereo not drawn), the INHIBITION is given as 4.52%.
`CN(Cc1ccccc1-n1cccn1)c1nc(N)nc2c1CCNCC2`: the INHIBITION was -13.4%.
Next, `CN1CCN(C(=O)CCn2nnc3ccccc32)CC(C(N)=O)C1` (stereo not drawn): -71.9%; `CNc1nc(N2CCN(Cc3ccsc3)C(CCO)C2)nc2c1CCC2` (stereo not drawn): 55.7%.
For `COCCN1CCN(C(=O)N2CCCC2)Cc2ccc(C)nc21` the value was -114%; for `Cc1nn(C)c(C)c1CNCc1cccnc1N1CCOCC1`, -43.9%.
Next, `c1ccc(Cn2ccnc2CNC2CCCOc3ccccc32)cc1` (stereo not drawn): 42.5%; `CS(=O)(=O)CCC(=O)N1C[C@H]2CC[C@@H](C1)N(Cc1ccccc1)C2=O`: -72.6%.
In the case of `CS(=O)(=O)CCC(=O)Nc1nccn1Cc1ccccc1Cl`, the INHIBITION was -70.9%.
Take `COc1c(CNC2CCCOc3ccc(F)cc32)c(C(C)C)nn1C` (stereo not drawn): the INHIBITION was 38.8%.
For `Cn1ccc(C(=O)NC2CCC23CCN(Cc2nccs2)CC3)c1` (stereo not drawn) the value was -44.3%; for `CO[C@H]1CCN(S(=O)(=O)c2cn(C)cn2)[C@H]1Cc1cccnc1`, -8.09%; for `Cc1ccc(NC(=O)Nc2cnc(N3CCN(C)CC3)nc2)cc1`, 59.3%.
For `CN(Cc1ccco1)[C@@H]1CN(Cc2ccco2)[C@@H]2CCCO[C@H]12` the value was 11.7%; for `Fc1cccc(NCc2ncc[nH]2)c1`, -155%.
`CC(C)Cc1noc(CN2CCN(CCO)CC2)n1`: the INHIBITION was 0.0946%.
On to `COC[C@]1(O)CCN(c2cc(C3CC3)ncn2)CC1(C)C`, for which the INHIBITION amounted to -106%.
Turning to `COc1ncccc1CN1CCC2(CC1)CN(c1ccccn1)CCO2`, the INHIBITION is given as 56.5%.
For `CC(C)CN1CCCC1c1ccc(C(=O)Nc2cc[nH]n2)s1` (stereo not drawn) the value was 44.6%; for `CN1CCC(Oc2ccc(-n3ccnc3-c3ccncc3)cc2)CC1`, -17%.
For `O=S(=O)(N1CCCCC1)N1CCCN(CC2CCCO2)CC1` (stereo not drawn) the value was -12.8%.
Regarding `CC(=O)N1[C@H](CN(C)C)C[C@@H]2CN(C(=O)c3cnc(C)cn3)CC[C@@H]21`, the INHIBITION is reported as 29%.
Take `O=C(NCC1CCN(Cc2cc3ccccc3[nH]2)C1)C1CCCCC1` (stereo not drawn): the INHIBITION is 8.98%.
On to `O=S(=O)(NCC1CCOC1)N1CCc2ccccc2C1` (stereo not drawn), for which the INHIBITION is -80.7%.

Source of the values: ChEMBL document CHEMBL4513216, “Probing the Open Global Health Chemical Diversity Library for Multistage-Active Starting Points for Next-Generation Antimalarials” (ACS Infect Dis, 2020).
